Measurements from the antibiotic and cytotoxicity screens of Wong et al. (2023).
Screen size: about 39,000 compounds; about 500 (1.3%) were called active. The sample holds actives, similar compounds and a random draw of the others, so the mix is not that of the screen.

What follows are compounds tested on S. aureus RN4220 (assay: growth inhibition call (relative growth <= 0.2)). Conditions: 50 µM.
`COc1ccc(NC(=O)Nc2cccc3c2O[C@H](CN(C)S(=O)(=O)c2cn(C)cn2)[C@@H](C)CN([C@H](C)CO)C3=O)cc1` was tested, and the growth inhibition call was “inactive”.
For `O=C(C[C@H]1C[C@@H]2c3cc(NS(=O)(=O)c4ccc(F)cc4)ccc3O[C@@H]2[C@@H](CO)O1)NCc1ccncc1`, the growth inhibition call was “inactive”.
With `C[C@H]1CN([C@@H](C)CO)C(=O)CCCn2cc(nn2)CO[C@@H]1CN(C)C(=O)Nc1ccc(C(F)(F)F)cc1` the growth inhibition call was “inactive”.
For `COc1cc(OC)cc(-c2ccc([C@H]3CC(=O)C[C@@H](c4ccccc4)C34C(=O)OC(C)(C)OC4=O)cc2)c1`, the growth inhibition call was “inactive”.
In the case of `COc1ccc(CN2C[C@H](C)[C@@H](OC)CN(C)C(=O)c3ccc(NC(=O)c4nc5ccccc5s4)cc3OC[C@H]2C)cc1`, the growth inhibition call is reported as “inactive”.
`Clc1ccc(COC(Cn2ccnc2)c2ccc(Cl)cc2Cl)cc1.O=[N+]([O-])O` (configuration not stated) was tested, and the growth inhibition call was “inactive”.
For `CN(C)CCCNC(=O)C[C@@H]1CC[C@@H]2[C@H](COc3ccc(NC(=O)c4cccc(F)c4)cc3C(=O)N2C)O1`, the growth inhibition call was “inactive”.
In the case of `COc1ccc(C#Cc2ccc3c(c2)O[C@@H](CN(C)S(=O)(=O)c2ccccc2F)[C@H](C)CN([C@H](C)CO)S3(=O)=O)cc1`, the growth inhibition call is reported as “inactive”.
With `CCn1cc(C(=O)O)c(=O)c2cc(F)c(N3CCNCC3)cc21` the growth inhibition call was “active”.
`COc1ccc(NC(=O)Nc2ccc3c(c2)C(=O)N([C@@H](C)CO)C[C@@H](C)[C@@H](CN(C)Cc2ccc(C(F)(F)F)cc2)O3)cc1` was tested, and the growth inhibition call was “inactive”.
`OC[C@@H]1CCCN1` was tested, and the growth inhibition call was “inactive”.
With `Cc1ccc(S(=O)(=O)Nc2ccc3c(c2)CC(=O)N([C@@H](C)CO)C[C@@H](C)[C@@H](CN(C)C(=O)Nc2ccc(C(F)(F)F)cc2)O3)cc1` the growth inhibition call was “inactive”.
`C[C@H](CO)N1C[C@H](C)[C@H](CN(C)S(=O)(=O)c2ccccc2)Oc2ccc(NS(C)(=O)=O)cc2C1=O` was tested, and the growth inhibition call was “inactive”.
`Cc1ccc(S(=O)(=O)Nc2ccc3c(c2)C(=O)N([C@H](C)CO)C[C@H](C)[C@H](CN(C)C(=O)Nc2c(C)noc2C)OCCCC[C@H](C)O3)cc1` was tested, and the growth inhibition call was “inactive”.
In the case of `C[C@H](CO)N1C[C@H](C)[C@@H](CN(C)S(C)(=O)=O)Oc2cc(-c3ccccc3F)ccc2S1(=O)=O`, the growth inhibition call is reported as “inactive”.
With `C[C@H]1CCCCO[C@@H](CN(C)C(=O)Nc2ccc3c(c2)OCO3)[C@@H](C)CN([C@@H](C)CO)C(=O)c2cc(NC(=O)CCC(F)(F)F)ccc2O1` the growth inhibition call was “inactive”.
With `C[C@@H]1CN([C@@H](C)CO)S(=O)(=O)c2ccc(C#Cc3ccc(F)cc3)cc2O[C@H]1CN(C)C(=O)CN(C)C` the growth inhibition call was “inactive”.
For `Cc1noc(C)c1NC(=O)Nc1ccc2c(c1)C(=O)N([C@H](C)CO)C[C@@H](C)[C@H](CN(C)S(=O)(=O)c1cn(C)cn1)O2`, the growth inhibition call was “inactive”.
`C=CCOC(=O)[C@H]1[C@@H]2C(=O)O[C@@H](c3ccccc3)[C@@H](c3ccccc3)N2[C@@H](c2ccc(OCCOC(=O)[C@H]3C[C@H]4C(=O)N[C@@H](CC(C)C)C(=O)N4[C@H]3c3cccc(OCCO)c3)cc2)[C@]12C(=O)Nc1ccc(I)cc12` was tested, and the growth inhibition call was “inactive”.
`CS(=O)(=O)c1ccc(C(O)C(CF)NC(=O)C(Cl)Cl)cc1` (configuration not stated) was tested, and the growth inhibition call was “active”.
In the case of `C[C@@H]1CCCCO[C@@H](CN(C)CC2CCCCC2)[C@@H](C)CN([C@@H](C)CO)C(=O)c2cc(NC(=O)C3CCCCC3)ccc2O1`, the growth inhibition call is reported as “inactive”.
In the case of `CCc1nc2ccc(C(=O)NC3CCN(Cc4ccccc4)CC3)cn2c1N(C)Cc1cc2ccccc2s1`, the growth inhibition call is reported as “inactive”.
`C[C@@H]1CN([C@H](C)CO)C(=O)c2cccc(NC(=O)c3cnccn3)c2O[C@H]1CN(C)S(=O)(=O)c1ccccc1` was tested, and the growth inhibition call was “inactive”.
For `CC[C@H]1OC(=O)[C@H](C)[C@@H](O[C@H]2C[C@@](C)(OC)[C@@H](O)[C@H](C)O2)[C@H](C)[C@@H](O[C@@H]2O[C@H](C)C[C@H](N(C)C)[C@H]2O)[C@](C)(O)C[C@@H](C)[C@@H]2N[C@@H](COCCOC)O[C@H]([C@H]2C)[C@]1(C)O`, the growth inhibition call was “active”.
With `C[C@@H]1CN([C@@H](C)CO)C(=O)c2cc(C#CC3(O)CCCC3)cnc2O[C@@H]1CN(C)S(=O)(=O)c1ccc(F)cc1` the growth inhibition call was “inactive”.
For `C[C@@H]1CN([C@H](C)CO)C(=O)c2cc(NC(=O)Nc3ccc(C(F)(F)F)cc3)ccc2O[C@@H]1CN(C)Cc1ccccc1`, the growth inhibition call was “inactive”.
For `O=C(Nc1cc(C(F)(F)F)cc(C(F)(F)F)c1)Nc1c(Br)cc(Br)cc1-c1nn[nH]n1`, the growth inhibition call was “active”.
For `CNC1C(O)C(OC2C(N)CC(N)C(OC3OC(CN)=CCC3N)C2O)OCC1(C)O.O=S(=O)(O)O` (configuration not stated), the growth inhibition call was “active”.
In the case of `C=CC1=C(C(=O)O)N2C(=O)[C@@H](NC(=O)/C(=N\O)c3csc(N)n3)[C@H]2SC1`, the growth inhibition call is reported as “active”.
For `CCCCN(CCCC)CCCOC(=O)c1ccc(N)cc1.O=S(=O)(O)O`, the growth inhibition call was “inactive”.
With `OC[C@H]1O[C@H]2O[C@@H]3[C@@H](O)[C@H](O)[C@H](O[C@@H]4[C@@H](O)[C@H](O)[C@H](O[C@@H]5[C@@H](O)[C@H](O)[C@H](O[C@@H]6[C@@H](O)[C@H](O)[C@H](O[C@@H]7[C@@H](O)[C@H](O)[C@H](O[C@@H]8[C@@H](O)[C@H](O)[C@H](O[C@@H]1[C@@H](O)[C@@H]2O)O[C@@H]8CO)O[C@@H]7CO)O[C@@H]6CO)O[C@@H]5CO)O[C@@H]4CO)O[C@@H]3CO` the growth inhibition call was “inactive”.
In the case of `CCCCCCOC(=O)/N=C(/N)c1ccc(NCc2nc3cc(C(=O)N(CCC(=O)OCC)c4ccccn4)ccc3n2C)cc1`, the growth inhibition call is reported as “inactive”.
`NCC1OC(OC2C(N)CC(N)C(OC3OC(CO)C(O)C(N)C3O)C2O)C(N)CC1O` (configuration not stated) was tested, and the growth inhibition call was “active”.
`CO[C@@H]1CN(C)C(=O)c2ccc(NC(=O)c3ccc(F)cc3)cc2OC[C@@H](C)N(C(=O)CN(C)C)C[C@@H]1C` was tested, and the growth inhibition call was “inactive”.
`C[C@H]1CN([C@@H](C)CO)S(=O)(=O)c2ccc(C#CC3(O)CCCC3)cc2O[C@H]1CN(C)C(=O)Cc1ccccc1` was tested, and the growth inhibition call was “inactive”.
With `CNC[C@@H]1OCCCC[C@H](C)Oc2ccc(NC(=O)Nc3ccc(C(F)(F)F)cc3)cc2C(=O)N([C@H](C)CO)C[C@@H]1C` the growth inhibition call was “inactive”.
In the case of `C=c1ccc(S(=O)(=O)NC[C@@H](C)O)cc1=C1NN=C2c3ccccc3C(C)=NN21`, the growth inhibition call is reported as “inactive”.
With `CN(C)C1C(O)=C(C(N)=O)C(=O)C2(O)C(O)=C3C(=O)c4c(O)ccc(Cl)c4C(C)(O)C3CC12.Cl` (configuration not stated) the growth inhibition call was “inactive”.
In the case of `COc1ccc(NC(=O)N(C)C[C@@H]2Oc3ccc(NC(=O)C4CC4)cc3CC(=O)N([C@@H](C)CO)C[C@@H]2C)cc1`, the growth inhibition call is reported as “inactive”.
`C[C@H](CO)N1C[C@H](C)[C@H](CN(C)C(=O)Nc2ccc(C(F)(F)F)cc2)OCc2cnnn2CCCC1=O` was tested, and the growth inhibition call was “inactive”.
In the case of `C[C@@H]1CN([C@H](C)CO)C(=O)c2cc(NC(=O)CCN3CCOCC3)ccc2O[C@H]1CN(C)C(=O)Nc1ccc2c(c1)OCO2`, the growth inhibition call is reported as “inactive”.
With `C[C@@H]1CN([C@@H](C)CO)C(=O)c2cc(NC(=O)Nc3ccc(C(F)(F)F)cc3)ccc2O[C@@H]1CN(C)Cc1ccccc1` the growth inhibition call was “inactive”.
`CN(C(=O)CN(CCO)CC(=O)N(C)C(C)(C)Cc1ccccc1)C(C)(C)Cc1ccccc1` was tested, and the growth inhibition call was “active”.
In the case of `C[C@@H]1CCCCO[C@@H](CN(C)C(=O)Nc2ccc(C(F)(F)F)cc2)[C@@H](C)CN([C@H](C)CO)C(=O)c2cc(NS(=O)(=O)c3cn(C)cn3)ccc2O1`, the growth inhibition call is reported as “inactive”.
With `C[C@H](CO)N1C[C@H](C)[C@@H](CN(C)C(=O)Nc2ccc(C(F)(F)F)cc2)OCCCC[C@H](C)Oc2ccc(NS(=O)(=O)c3cn(C)cn3)cc2C1=O` the growth inhibition call was “active”.
In the case of `CO[C@@H]1[C@@H](O[C@@H]2O[C@H](C)[C@@H](O[C@H]3C[C@@](C)(O)[C@@H](OC(=O)CC(C)C)[C@H](C)O3)[C@H](N(C)C)[C@H]2O)[C@@H](CC=O)C[C@@H](C)[C@@H](O)/C=C/C=C/CC(C)OC(=O)C[C@H]1OC(C)=O` (some centres not stated), the growth inhibition call is reported as “inactive”.
In the case of `O=C(O)[C@@H]1CCCCN1`, the growth inhibition call is reported as “inactive”.
For `C[C@H]1CN([C@@H](C)CO)C(=O)c2cc(NC(=O)Cn3cnnn3)ccc2O[C@H]1CN(C)Cc1ccc(Cl)c(Cl)c1`, the growth inhibition call was “inactive”.
In the case of `C[C@@H]1CCCCO[C@@H](CN(C)C(=O)C2CCCCC2)[C@H](C)CN([C@@H](C)CO)C(=O)c2cc(NC(=O)Nc3ccc(C(F)(F)F)cc3)ccc2O1`, the growth inhibition call is reported as “inactive”.
With `O=C(/C=c1/nc2c([nH]c1=O)=NON2)c1ccccc1` the growth inhibition call was “active”.
In the case of `C[C@@H]1CCCCO[C@@H](CN(C)C(=O)Nc2ccccc2)[C@@H](C)CN([C@H](C)CO)C(=O)c2cc(NC(=O)CCC(F)(F)F)ccc2O1`, the growth inhibition call is reported as “inactive”.
For `O=C(C[C@@H]1CC[C@@H]2[C@H](COC[C@@H](O)CN2C(=O)c2ccccc2F)O1)N1CCN(c2ccccc2)CC1`, the growth inhibition call was “inactive”.
With `CSc1c(-c2ccc(Cl)cc2)[nH]c2ccccc12` the growth inhibition call was “active”.
For `CCCNC(=O)N1[C@@H]2Cn3c(cccc3=O)[C@H]1[C@@H](C(=O)NCC(F)(F)F)[C@@H]2CO`, the growth inhibition call was “inactive”.
In the case of `COCC(=O)Nc1ccc2c(c1)C(=O)N(C)C[C@@H](OC)[C@H](C)CN(Cc1cccc(F)c1)[C@H](C)CO2`, the growth inhibition call is reported as “inactive”.
For `Cn1cnc(S(=O)(=O)N2C[C@H](O)COC[C@@H]3O[C@H](CC(=O)NC4CCCC4)CC[C@H]32)c1`, the growth inhibition call was “inactive”.
With `N=C(N)NCCC[C@@H](NC(=O)CC1(CC(=O)N2CCN([C@H]3c4ccccc4NC(=O)c4ccccc43)CC2)CCCC1)C(=O)NCCn1c(=O)n(-c2ccccc2)n(-c2ccccc2)c1=O` the growth inhibition call was “active”.
`Cc1scc2c1N(C(=O)CN1CCN(C)CC1)c1ccccc1NC2=O.Cl` was tested, and the growth inhibition call was “active”.
For `O=C(/C=C/c1ccc(CNc2ccc([C@H]3O[C@@H](CSc4ccncc4)C[C@H](c4ccccc4)O3)cc2)cc1)NO`, the growth inhibition call was “inactive”.
For `C[C@H]1CN([C@@H](C)CO)C(=O)CCCn2cc(nn2)CO[C@H]1CN(C)S(=O)(=O)c1ccc(C#N)cc1`, the growth inhibition call was “inactive”.
With `C[C@H]1CN([C@@H](C)CO)C(=O)c2cccc(NC(=O)Nc3ccc(C(F)(F)F)cc3)c2O[C@@H]1CN(C)C(=O)Nc1ccc(C(F)(F)F)cc1` the growth inhibition call was “inactive”.
`Nc1nc(/C(=C/CC(=O)O)C(=O)N[C@@H]2C(=O)N3C(C(=O)O)=CCS[C@H]23)cs1` was tested, and the growth inhibition call was “inactive”.
